Among the data in PubChem BioAssay (NCATS) are Potency, max response and outcome values, retold here.

Values joined by “and” are separate entries in the source; they are usually repeats but may differ in a detail not shown here. Equal values may be shown once. Results filed as inconclusive are left out. Some structures have more than one record in an assay (separate samples or runs), and their calls can disagree. A number with no mark means an inactive call. Active and inactive are the calls of the source. Calls follow the shape of the dose curve; as a rule, active = well fitted inhibition curve with a large enough effect; inconclusive = small, poorly fitted or top-dose-only effect; inactive = flat fitted curve, though single readings scatter.
% is scaled to controls: 0 for no effect and ±100 for the full control effect; potency is read from the fitted curve at half-maximal effect.

The assay concerns HEK293. The assay can be described thus: Cytotoxic Profiling of Annotated Libraries Using Quantitative High-Throughput Screening (AID 1296008). Also: nearly all actives have a fitted effect of over 60% in size. The settings on record: Five cell lines viability, CellTiter-Glo ATP luminescence, 48-72 h; max response: stronger effect = lower value. An excerpt: Cell-based phenotypic screening is a commonly used approach to discover biological pathways, novel drug targets, chemical probes and high-quality hit-to-lead molecules. Many hits identified from high-throughput screening campaign are ruled out through a series of follow-up potency, selectivity/specificity, and cytotoxicity assays. Prioritization of molecules with little or no cytotoxicity for a more in-depth downstream evaluation influence the future direction of projects, so cytotoxicity profiling of the screening libraries at early stage is essential for increasing the likelihood of candidate success. […] For the annotated library, we also examined the primary targets and mechanistic pathways regularly associated with cell death. To our knowledge, this is the first study to use high-throughput screening to profile large libraries for cytotoxicity assessment in both normal and cancer cell lines. In summary, the results generated here constitutes a valuable resource for the scientific community and provides insight on identifying cytotoxic compounds with particular mechanisms of action, and prioritizing compounds with suitable cytotoxicity profile for further evaluation.
A pintool (Kalypsys) was used to transfer 23 nL of compound solution to the 1536-well assay plates. After 48 or 72 hr incubation at 37 degree Celsius, 5% CO2 and 95% humidity, 2.5 uL of CellTiter-Glo (Promega) was dispensed into each well using a dispenser (Aspect Automation, St. Paul, MN) with solenoid valves (Lee Valves, Westbrook CT). Plates were left at room temperature for 10 min before imaging the ATP-coupled luminescence using a ViewLux microplate imager (PerkinElmer, Waltham, MA).
On to `O=C(c1ccc(F)c(F)c1Nc1ccc(I)cc1F)N1CC(O)([C@H]2CCCCN2)C1`, for which the Potency was 26.4 µM (active). The same measure, in the same setting: the figure for `CNC(=O)c1cc(Oc2ccc(NC(=O)Nc3ccc(Cl)c(C(F)(F)F)c3)c(F)c2)ccn1` is 7.43 µM (active). Regarding `O=c1[nH]c(=O)n([C@H]2C[C@@H](O)[C@@H](CO)O2)cc1I`, the max response was -22.9%.

Regarding `O=C(O)CCC=CCC[C@@H]1[C@H](N2CCCCC2)[C@@H](O)C[C@@H]1OCc1ccc(-c2ccccc2)cc1`, the max response is -1.41%. On the same count and under the same terms, with `Nc1[nH]nc2nnc(-c3c(-c4ccccc4)nn4ccccc34)cc12` the figure was 2.02% and -4.98%. Consider `Cc1[nH]c(C=C2C(=O)Nc3ccc(S(=O)(=O)N(C)c4cccc(Cl)c4)cc32)c(C)c1C(=O)N1CCN(C)CC1`, for which the Potency was 5.26 µM (active). `CN1C(=O)C(Cc2c[nH]c3ccccc23)NC1=S` (stereo not given): the compound was classed as inactive and the max response is 1.8%.

For `COc1cc2ncnc(Nc3cc(Br)c(O)c(Br)c3)c2cc1OC`, the result was inactive and the max response was 0.846%. As to `COc1ccc(-c2ccc3ncc4c(c3c2)n(-c2ccc(N3CCNCC3)c(C(F)(F)F)c2)c(=O)n4C)cn1`, the Potency was 0.0092 µM (active) and the max response is -112%. With `Cc1ccc(C(=O)N(CCCN)[C@@H](c2nc3cc(Cl)ccc3c(=O)n2Cc2ccccc2)C(C)C)cc1`, the max response is -91.6%. Turning to `NC(=O)c1noc([C@H](CCCC2CCCCC2)CC(=O)NO)n1`, the Potency is 11.8 µM (active). Same read-out and setting: with `C[C@H]1O[C@@H](n2cc(F)c(=O)[nH]c2=O)[C@H](O)[C@H]1O` the figure was 13.2 µM (active).

`C=CC[N+]1([C@H]2C[C@H]3[C@@H]4CC[C@H]5C[C@H](O)[C@@H](N6CCOCC6)C[C@]5(C)[C@@H]4CC[C@]3(C)[C@H]2OC(C)=O)CCCC1`: the max response was -1.88%. Regarding `CC(C)N(CCCNC(=O)Nc1ccc(C(C)(C)C)cc1)C[C@H]1O[C@@H](n2cc(Br)c3c(N)ncnc32)[C@H](O)[C@H]1O`, the Potency was 18.7 µM (active). Regarding `COC(=O)[C@H](c1ccccc1Cl)N1CCc2sccc2C1`, the max response is 3.92%. With `CNC(=O)c1c(-c2ccc(F)cc2)oc2cc(N(CCO)S(C)(=O)=O)c(C3CC3)cc12`, the call was inactive. In the case of `Cc1ccccc1C(C(=O)NC1CCCCC1)N(C(=O)CNc1ccc(C#N)cc1)c1cccc(F)c1` (stereo not given), the outcome was inactive and the max response is -1.85%. On to `CC1(COc2ccc3c(c2)ncn3-c2ccc3cccc(N4CCC(N)CC4)c3n2)COC1`, for which the Potency was 7.43 µM (active) and 8.2 µM (active). On to `Cc1ccc(C(=O)N(CCCN)[C@@H](c2oc3cc(Cl)ccc3c(=O)c2Cc2ccccc2)C(C)C)cc1`, for which the Potency is 0.0662 µM (active).

On to `CCc1cc(-c2n[nH]c(C)c2-c2ccc3c(c2)OCCO3)c(O)cc1O`, for which the Potency was 11.8 µM (active). On to `CC(C)CN(C[C@@H](O)[C@H](Cc1ccccc1)NC(=O)O[C@H]1CO[C@H]2OCC[C@H]21)S(=O)(=O)c1ccc(N)cc1`, for which the max response is -18.9%. Consider `CN[C@@H]1CN(c2ccc3c(=O)c(C(=O)O)cn(-c4nccs4)c3n2)C[C@@H]1OC`, for which the Potency was 1.29 µM (active).

`CC1=C[C@@H]2[C@@H]([C@@H](O)C[C@@]3(C)[C@H]2C[C@@H](C)[C@]3(O)C(=O)CO)[C@@]2(C)Cc3cnn(-c4ccccc4)c3C=C12`: the Potency is 10.3 µM (active). Regarding `CCOC(=O)[C@@H](N)CCC(=O)N[C@@H](CSCc1ccccc1)C(=O)N[C@@H](C(=O)OCC)c1ccccc1`, the max response was -7.26%.

As to `FC(F)(F)c1ccc(C=Cc2nc(COc3ccc(CCCCn4ccnn4)cc3)co2)cc1`, the max response was -116%. Take `C[C@@]1(C(=O)Nc2ccc(F)nc2)CCCN1c1nc(Nc2cc(C3CC3)[nH]n2)c2cccn2n1`: the Potency was 3.72 µM (active). For the compound `COc1nccc(-c2c(-c3ccc(F)cc3)ncn2C2CCNCC2)n1`, the Potency was 3.32 µM (active) and the max response was -20%. With `O=C(NCCCCN1CCOCC1)c1cc2ccccc2o1`, the max response is -14.9%. On the same count and under the same terms, the figure for `O=C1NC(=O)C(=Cc2ccc(-c3ccc(F)cc3O)o2)S1` is -12.7%; for `COc1cc2ncn(-c3cc(OCc4ccccc4S(C)(=O)=O)c(C#N)s3)c2cc1OC` it is -13.3%. For `CC(C)n1c(C=C[C@H](O)C[C@H](O)CC(=O)O)c(-c2ccc(F)cc2)c2ccccc21`, the Potency is 14.8 µM (active). For `CC(C)CNc1ccnc(NCc2csc(-c3ccccc3)n2)n1`, the Potency is 5.26 µM (active) and 1.64 µM (active). Turning to `O=C(O)c1nc(=O)[nH]c(=O)[nH]1`, the max response is -17.5%.

On to `CN(C(Cc1ccc(OS(=O)(=O)c2cccc3cnccc23)cc1)C(=O)N1CCN(c2ccccc2)CC1)S(=O)(=O)c1cccc2cnccc12` (stereo not given), for which the Potency is 5.26 µM (active). `Cc1cc(OCCCS(C)(=O)=O)cc(C)c1-c1cccc(COc2ccc3c(c2)OC[C@H]3CC(=O)O)c1`: the Potency is 20.9 µM (active).
